Assay results published in PubChem BioAssay.
For part of these data: Entries with a potency or affinity are not part of this list. Active and inactive are the calls of the source.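 The calls were made as follows, unless noted: active = fluorescence ratio normalized to control raised more than 50% in primary screen plus both repeat runs; inactive = the rest.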

How the values were obtained:
[1] = tested on: TRPC4 beta (transient receptor potential cation channel C4), mouse; assay: activators of mouse TRPC4 channel, confirmation, cell-based, Fluo4 calcium, HEK293 TRPC4beta/mu-opioid, duplicates, 10 µM (AID 2426); conditions: Fluo4 calcium fluorescence, at 10 µM; hits give high values;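 also: percent rise of integrated ratio over buffer wells lacking compound which define 0%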
[2] = tested on: transient receptor potential cation channel C4 beta (TRPC4), mouse; assay: activators of mouse TRPC4 channel, confirmation, cell-based, second round, Fluo4, HEK293 TRPC4beta/mu-opioid, 1 µM (AID 2461;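 active = primary screen active and over 50% activation in each of two duplicate runs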;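 as to activation: 0% = wells without test compound as baseline of integrated fluorescence ratio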); conditions: Fluo4 calcium fluorescence, at 1 µM; hits give high values
[3] = tested on: TRPC4 (transient receptor potential cation channel C4 beta), mouse; assay: positive allosteric modulators of mouse TRPC4, confirmation, cell-based, second round, Fluo-4, HEK293 TRPC4beta/mu-opioid, 1 µM (AID 2554;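 active = primary screen hit whose fluorescence ratio, in both repeats, exceeds the weak agonist control mean by 3 SD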); conditions: DAMGO EC20, Fluo-4 calcium flux, at 1 µM; hits give high values
[4] = tested on: TRPC4 beta (transient receptor potential cation channel C4), mouse; assay: positive allosteric modulators of mouse TRPC4, confirmation, cell-based, Fluo-4, HEK293 TRPC4beta/mu-opioid (AID 2555;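 active = primary screen hit whose calcium fluorescence ratio, in both repeats, exceeds the weak agonist control mean by 3 SD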); conditions: DAMGO EC20, Fluo-4 calcium flux, at 10 µM; hits give high values
[5] = target: Short transient receptor potential channel 4 (Mus musculus) (UniProt Q9QUQ5); assay: inhibitors of mouse TRPC4 channel, confirmation, cell-based, Fluo4, HEK293 TRPC4beta/mu-opioid (AID 2636;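 active = calcium signal cut by more than 3 SD below the full-agonist control yet still positive, in both repeats and the earlier primary screen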); conditions: DAMGO, Fluo4 calcium flux, at 10 µM; hits give high values
[6] = target: Short transient receptor potential channel 4 (Mus musculus) (UniProt Q9QUQ5); assay: inhibitors of mouse TRPC4 channel, confirmation, cell-based, second round, Fluo4, HEK293 TRPC4beta/mu-opioid, 1 µM (AID 2637;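 active = calcium signal ratio cut to more than 3 SD under the fully stimulated control mean yet still positive, in both repeats and the primary screen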); conditions: Fluo4 calcium flux, DAMGO, at 1 µM; hits give high values
[7] = target: Short transient receptor potential channel 4 (Mus musculus) (UniProt Q9QUQ5); assay: TRPC4 positive allosteric modulators, dose response, cell-based, HEK293 TRPC4/mu-opioid, Fluo-4 calcium, EC20 DAMGO (AID 434941;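 active = earlier screen potentiator hit that boosts the TRPC4 ion channel at some dose, with a dose response; inactive = no potentiation, no dose response, or not a prior hit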;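 also: calcium entry triggered by an EC20 dose of DAMGO at the co-expressed mu-opioid receptor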)
[8] = target: Short transient receptor potential channel 4 (Mus musculus) (UniProt Q9QUQ5); assay: mouse TRPC4 channel inhibitors, dose response, cell-based, HEK293 TRPC4/mu-opioid, Fluo-4 calcium (AID 434942;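 active = primary screen inhibitor hit that blocks the TRPC4 channel at some tested dose, yielding a dose curve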)
[9] = target: Short transient receptor potential channel 6 (Mus musculus) (UniProt Q61143); assay: inhibition of mouse TRPC6 channel, confirmation, selectivity assay for TRPC4 inhibitor project, cell-based, HEK293, membrane potential dye, duplicate (AID 434948;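 active = active in primary screen and both duplicates, each dropping signal beyond three positive-control SD with fluorescence still positive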); conditions: HEK293 TRPC6, membrane potential dye fluorescence, at 10 µM, stimulated with maximal-effect acetylcholine; hits give high values
[10] = target: Short transient receptor potential channel 6 (Mus musculus) (UniProt Q61143); assay: activation of mouse TRPC6 channel, confirmation, selectivity assay for TRPC4 activator project, cell-based, HEK293, membrane potential dye, duplicate (AID 434950;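 active = membrane potential signal rise above negative control mean plus 3 SD in both duplicates, also active in the earlier TRPC4 screen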;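 as to activation: 0% = buffer only wells and 100% = acetylcholine maximal-effect wells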); conditions: HEK293 TRPC6, membrane potential fluorescence, at 10 µM; hits give high values
[11] = target: Short transient receptor potential channel 6 (Mus musculus) (UniProt Q61143); assay: TRPC6 potentiation by TRPC4 potentiator hits, confirmation, selectivity assay for TRPC4 potentiator project, HEK293 cells, membrane potential dye, duplicate (AID 434952;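 active = compound raising the membrane signal above positive-control mean plus 3 SD in both repeats, and a primary screen hit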); conditions: HEK293 TRPC6, membrane potential dye fluorescence, at 10 µM, maximal acetylcholine added after compound; hits give high values
[12] = target: Short transient receptor potential channel 4 (Mus musculus) (UniProt Q9QUQ5); assay: calcium flux activators in TRPC4/5HT1a cells, counter-screen for TRPC4 activator project, cell-based, second counter screen, HEK293 TRPC4/5HT1a, Fluo-4 (AID 434977;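 active = calcium signal rise above buffer-control mean plus 5 SD in both duplicates, and also a hit in the primary screen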;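 as to activation: plate controls were assay buffer for no effect and maximal serotonin response for full effect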); conditions: Fluo-4 calcium flux, at 10 µM; hits give high values
[13] = calcium flux inhibitors in TRPC4/5HT1a cells, confirmation, counter-screen for TRPC4 inhibitor project, cell-based, second counter screen, HEK293 TRPC4/5HT1a, Fluo-4 (AID 434978;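 active = primary screen active whose calcium signal fell more than 3 SD beyond the full-serotonin control mean in both duplicate plates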;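 also: serotonin given first at submaximal then at maximal dose after compound preincubation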); conditions: Fluo-4 calcium flux, at 10 µM, serotonin added to trigger calcium flux; hits give high values
[14] = tested on: TRPC4 (mouse), co-expressed with 5HT1a in HEK293; assay: calcium flux potentiators in TRPC4/5HT1a cells, confirmation, counter-screen for TRPC4 potentiator project, cell-based, second counter screen, HEK293 TRPC4/5HT1a, Fluo-4 (AID 434979;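 active = signal rise over 3 SD above mean of control wells given weak agonist, in both repeats and first screen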); conditions: Fluo-4 calcium flux, at 10 µM, serotonin added at its EC20 dose; hits give high values
[15] = calcium flux activation in mu-opioid HEK293 cells, confirmation, counter-screen for TRPC4 activator project, cell-based, HEK293 mu-opioid receptor line (AID 449723;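 active = hit in primary screen, with calcium signal over 5 SD above buffer well mean in both duplicates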;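 also: counter screen cells carry the mu-opioid receptor alone and lack TRPC4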); conditions: Fluo-4 calcium fluorescence, at 10 µM; hits give high values
[16] = calcium flux enhancement in mu-opioid HEK293 cells, confirmation, counter-screen for TRPC4 allosteric potentiator project, cell-based, HEK293 mu-opioid receptor line (AID 449724;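 active = calcium signal rise more than 3 SD above the low-dose agonist control mean, in both duplicate plates and the primary screen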); conditions: Fluo-4 calcium flux, at 10 µM, compound added before EC20 DAMGO stimulus; hits give high values

Short transient receptor potential channel 4 (Mus musculus), sequence (Q9QUQ5 whole entry, looked up): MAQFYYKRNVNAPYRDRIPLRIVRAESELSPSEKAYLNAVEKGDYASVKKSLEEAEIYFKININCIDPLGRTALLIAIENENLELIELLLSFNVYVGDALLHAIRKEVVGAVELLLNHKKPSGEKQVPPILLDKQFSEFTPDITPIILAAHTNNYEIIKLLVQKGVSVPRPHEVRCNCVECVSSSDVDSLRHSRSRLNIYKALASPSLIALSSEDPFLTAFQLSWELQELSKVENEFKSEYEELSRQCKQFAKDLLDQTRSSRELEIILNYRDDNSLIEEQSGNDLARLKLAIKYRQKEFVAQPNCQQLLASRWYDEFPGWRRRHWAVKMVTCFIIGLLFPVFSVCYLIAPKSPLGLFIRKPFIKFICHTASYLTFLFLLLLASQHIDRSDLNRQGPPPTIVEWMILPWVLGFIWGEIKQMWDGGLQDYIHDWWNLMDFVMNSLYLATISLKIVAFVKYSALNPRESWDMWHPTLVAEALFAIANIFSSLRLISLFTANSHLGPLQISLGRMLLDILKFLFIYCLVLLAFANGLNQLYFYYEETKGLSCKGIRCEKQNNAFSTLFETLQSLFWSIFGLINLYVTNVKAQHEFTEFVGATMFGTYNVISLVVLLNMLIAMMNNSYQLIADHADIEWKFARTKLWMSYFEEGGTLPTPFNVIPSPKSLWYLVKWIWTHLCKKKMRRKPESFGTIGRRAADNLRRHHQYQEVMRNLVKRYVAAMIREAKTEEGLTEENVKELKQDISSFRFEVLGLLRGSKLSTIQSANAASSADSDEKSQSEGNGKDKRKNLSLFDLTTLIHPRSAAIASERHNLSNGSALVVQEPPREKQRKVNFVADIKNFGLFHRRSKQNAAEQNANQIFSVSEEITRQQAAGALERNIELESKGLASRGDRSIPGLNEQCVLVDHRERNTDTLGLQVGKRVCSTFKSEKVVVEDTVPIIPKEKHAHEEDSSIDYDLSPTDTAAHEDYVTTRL
Short transient receptor potential channel 6 (Mus musculus), sequence (Q61143 whole entry, looked up): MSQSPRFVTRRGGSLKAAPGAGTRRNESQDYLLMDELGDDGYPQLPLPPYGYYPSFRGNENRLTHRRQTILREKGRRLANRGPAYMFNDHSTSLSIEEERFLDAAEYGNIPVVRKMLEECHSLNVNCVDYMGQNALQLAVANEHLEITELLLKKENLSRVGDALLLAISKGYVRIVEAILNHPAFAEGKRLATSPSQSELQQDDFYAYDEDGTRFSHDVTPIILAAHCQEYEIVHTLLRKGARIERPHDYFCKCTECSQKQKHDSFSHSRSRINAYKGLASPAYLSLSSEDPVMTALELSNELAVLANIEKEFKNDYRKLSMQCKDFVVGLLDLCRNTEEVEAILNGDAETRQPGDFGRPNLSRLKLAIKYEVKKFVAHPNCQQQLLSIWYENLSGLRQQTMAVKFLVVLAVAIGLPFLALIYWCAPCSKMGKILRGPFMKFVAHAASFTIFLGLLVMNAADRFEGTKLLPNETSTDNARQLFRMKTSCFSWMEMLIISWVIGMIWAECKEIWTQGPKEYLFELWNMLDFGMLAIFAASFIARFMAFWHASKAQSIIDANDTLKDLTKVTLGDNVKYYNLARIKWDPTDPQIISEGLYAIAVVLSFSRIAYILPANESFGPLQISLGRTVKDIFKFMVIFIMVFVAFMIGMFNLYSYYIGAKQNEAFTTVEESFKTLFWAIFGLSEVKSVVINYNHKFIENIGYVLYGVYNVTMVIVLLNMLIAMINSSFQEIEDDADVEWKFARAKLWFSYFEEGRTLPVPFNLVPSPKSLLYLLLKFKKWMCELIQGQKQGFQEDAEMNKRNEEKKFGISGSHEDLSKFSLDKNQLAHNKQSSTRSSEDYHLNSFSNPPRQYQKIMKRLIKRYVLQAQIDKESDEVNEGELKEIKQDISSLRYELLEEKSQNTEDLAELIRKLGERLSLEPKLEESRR

COc1cc(OC)c(CN2CCC(Cc3ccccc3)CC2)cc1Br
active: activation [1] 121% | activation [10] 43.5% | activation [12] 44.9%
inactive: outcome [2] | outcome [3] | outcome [4] | outcome [5] | outcome [6] | outcome [7] | outcome [8] | outcome [9] | outcome [11] | outcome [13] | outcome [14] | outcome [15] | outcome [16]

CCN1CCN(c2c(Cl)cccc2NC(=O)c2ccc3nsnc3c2)CC1
inactive: outcome [2] | outcome [5] | outcome [6] | outcome [7] | outcome [8] | outcome [9] | outcome [10] | outcome [11] | outcome [12] | outcome [13] | outcome [14] | outcome [15] | outcome [16]
active: activation [1] 57% | potentiation [3] 22% | potentiation [4] 14%

CN(C)C(CNC(C(=O)Nc1ccc(F)cc1)c1ccccc1)c1ccccc1 (stereo not given)
active: activation [1] 126% | activation [2] 68%
inactive: outcome [3] | outcome [4] | outcome [5] | outcome [6] | outcome [7] | outcome [8] | outcome [9] | outcome [10] | outcome [11] | outcome [12] | outcome [13] | outcome [14] | outcome [15] | outcome [16]

CN(C)CCCN(C(=O)c1ccc(S(=O)(=O)N2CCCCCC2)cc1)c1nc2ccc(F)cc2s1
active: activation [1] 278% | activation [12] 44.3% | activation [15] 27.1%
inactive: outcome [2] | outcome [3] | outcome [4] | outcome [5] | outcome [6] | outcome [7] | outcome [8] | outcome [9] | outcome [10] | outcome [11] | outcome [13] | outcome [14] | outcome [16]

NCCSc1c(-c2ccc(Cl)cc2)[nH]c2ccccc12
active: activation [1] 116% | activation [12] 8.63% | activation [15] 19.5%
inactive: outcome [2] | outcome [3] | outcome [4] | outcome [5] | outcome [6] | outcome [7] | outcome [8] | outcome [9] | outcome [10] | outcome [11] | outcome [13] | outcome [14] | outcome [16]

O=C(c1sc2ccccc2c1Cl)N(Cc1ccco1)C1CCS(=O)(=O)C1 (stereo not given)
inactive: outcome [2] | outcome [3] | outcome [4] | outcome [5] | outcome [6] | outcome [7] | outcome [8] | outcome [9] | outcome [11] | outcome [12] | outcome [13] | outcome [14] | outcome [15] | outcome [16]
active: activation [1] 198% | activation [10] 57.5%

CC(=O)N1CCc2cc(Br)cc(S(=O)(=O)NCCCN(C)Cc3ccccc3)c21
active: activation [1] 87% | activation [2] 72% | activation [12] 27.8%
inactive: outcome [3] | outcome [4] | outcome [5] | outcome [6] | outcome [7] | outcome [8] | outcome [9] | outcome [10] | outcome [11] | outcome [13] | outcome [14] | outcome [15] | outcome [16]

COc1ccc(C(CCNCc2ccc(N(C)C)cc2)c2ccccc2OC)cc1 (stereo not given)
active: activation [1] 133% | activation [12] 8.8%
inactive: outcome [2] | outcome [3] | outcome [4] | outcome [5] | outcome [6] | outcome [7] | outcome [8] | outcome [9] | outcome [10] | outcome [11] | outcome [13] | outcome [14] | outcome [15] | outcome [16]

Cc1csc2c(N3CCN(C(=S)Nc4ccc(F)cc4F)CC3)ncnc12
inactive: outcome [2] | outcome [3] | outcome [4] | outcome [5] | outcome [6] | outcome [7] | outcome [8] | outcome [9] | outcome [10] | outcome [11] | outcome [13] | outcome [14] | outcome [15] | outcome [16]
active: activation [1] 126% | activation [12] 40.5%

CCN(CCCNS(=O)(=O)c1cc(-c2cc(C)no2)ccc1C)Cc1ccccc1
active: activation [1] 171% | activation [2] 96% | activation [10] 40.5% | activation [12] 68.6%
inactive: outcome [3] | outcome [4] | outcome [5] | outcome [6] | outcome [7] | outcome [8] | outcome [9] | outcome [11] | outcome [13] | outcome [14] | outcome [15] | outcome [16]

O=C(NNC(=S)NC(=O)c1ccccc1Cl)c1cccc([N+](=O)[O-])c1
active: activation [1] 120% | activation [10] 29% | activation [12] 77.4% | activation [15] 23%
inactive: outcome [2] | outcome [3] | outcome [4] | outcome [5] | outcome [6] | outcome [7] | outcome [8] | outcome [9] | outcome [11] | outcome [13] | outcome [14] | outcome [16]

CCn1c(=O)cc(OCC(=O)NCCCN2CC(C)CC(C)C2)c2ccccc21 (stereo not given)
active: activation [1] 80% | activation [2] 73% | activation [12] 17.3%
inactive: outcome [3] | outcome [4] | outcome [5] | outcome [6] | outcome [7] | outcome [8] | outcome [9] | outcome [10] | outcome [11] | outcome [13] | outcome [14] | outcome [15] | outcome [16]

Cc1cc(C)c(C)c(OCCCN(C)C)c1
inactive: outcome [3] | outcome [4] | outcome [5] | outcome [6] | outcome [7] | outcome [8] | outcome [9] | outcome [11] | outcome [13] | outcome [15] | outcome [16]
active: activation [1] 152% | activation [2] 95% | activation [10] 67.5% | activation [12] 47.6% | potentiation [14] 15.7%

O=S(=O)(c1ccccc1)c1nnn2c1nc(NC1CCN(Cc3ccccc3)CC1)c1cc(Cl)ccc12
inactive: outcome [2] | outcome [3] | outcome [4] | outcome [5] | outcome [6] | outcome [7] | outcome [8] | outcome [9] | outcome [10] | outcome [11] | outcome [12] | outcome [13] | outcome [14] | outcome [15] | outcome [16]
active: activation [1] 64%

CCCCN(CC)CCCNC(=O)Cn1nc(Cc2ccncc2)c2ccccc2c1=O
inactive: outcome [3] | outcome [4] | outcome [5] | outcome [6] | outcome [7] | outcome [8] | outcome [9] | outcome [11] | outcome [13] | outcome [14] | outcome [15] | outcome [16]
active: activation [1] 162% | activation [2] 120% | activation [10] 31.5% | activation [12] 53.7%
